Screening results deposited in PubChem by several laboratories.
A selection: hits, their analogues and other compounds. The true share with any hit is near 4.7%.
ADAM17 inh = inhibitors of human ADAM17; AID 720648; recombinant ADAM17, EDANS/DABCYL FRET peptide cleavage; actives 0.83% (n = 370,000); inhibition, % at 6.95 µM; P78536;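 active = inhibition above the mean of compounds lying between control limits plus 3 SD, set per campaign, cut at about 8.5% in these data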;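 note: 0% = DMSO-only wells as the low control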
DSG3 Ab inh = blocks pemphigus antibody binding to human desmoglein-3. P32926. DSG3-coupled beads, scFv-anti-DSG3-GFP binding, flow cytometry; active compounds read low. binding (percent of control), % at 10 µM. actives 0.48% (n = 310,000). AID 588358;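 active = binding more than 3 SD below its plate's average and above zero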;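 note: hits lower antibody fragment binding to DSG3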
proKLK7 act = activators of human kallikrein-7 zymogen | P49862 | activation, % at 7 µM | actives 0.9% (n = 370,000) | purified proKLK7, EDANS-DABCYL substrate fluorescence; 100% is mature enzyme control, 0% vehicle;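 active = activation above the mean of all tested compounds plus 3 SD, computed per campaign excluding outliers beyond control limits, cut at about 13% in these data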
ADAM10 inh = inhibits human ADAM10; AID 720582; recombinant ADAM10, EDANS/DABCYL FRET peptide cleavage, 3 h; inhibition, % at 7 µM; O14672; actives 0.62% (n = 370,000);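 active = inhibition above a per-campaign cutoff equal to the mean of compounds falling between control-based bounds plus 3 SD, cut at about 20% in these data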;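 note: 0% = DMSO wells while the 100% control is not disclosed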
MPTP block = inhibitors of mitochondrial permeability transition pore | isolated mouse mitochondria, Ca2+ swelling absorbance, 30 min | inhibition, % at 10 µM | actives 1.4% (n = 360,000) | AID 602449;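 active = inhibition of 50% or more, scaled per plate between neutral and stimulator controls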;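 note: 0% = DMSO wells given calcium and 100% = 1 mM EGTA wells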
rCAG RNA binder = r(CAG) repeat RNA binding. actives 1.3% (n = 370,000). AID 651821. TO-PRO-1 dye displacement fluorescence. inhibition, % at 3 µM;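 active = inhibition above the plate cutoff, the mean of all test compounds on that plate plus 3 SD, cut at about 35% in these data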;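 note: 0% = DMSO alone and 100% = 100 µM mitoxantrone as full dye displacement; higher means more dye released from RNA so lower well fluorescence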
MPTP counter = membrane potential counter-screen of mitochondrial pore inhibitors | isolated mitochondria, Rhodamine 123 fluorescence | shares compounds with MPTP block | inhibition, % at 10 µM | AID 624504 | actives 78% (n = 5,000); in the data active = inhibition above about 22%;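 note: 0% = DMSO vehicle and 100% = positive control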
MPTP abs DR = dose response confirmation of mitochondrial permeability transition pore inhibitors | shares compounds with MPTP block | isolated mitochondria swelling, absorbance | IC50, µM | actives 58% (n = 780) | AID 651561; in the data active = IC50 below about 20 µM
MPTP cs DR = counter-screen for mitochondrial permeability transition pore inhibitors, dose response; shares compounds with MPTP block; isolated mitochondria counterscreen, fluorescence read-out; IC50, µM; actives 49% (n = 780); in the data active = IC50 below about 80 µM
* hit, by the source's call; i = inactive; / = no result given.

SMILES	ADAM17 inh	DSG3 Ab inh	proKLK7 act	ADAM10 inh	MPTP block	rCAG RNA binder	MPTP counter	others
Cc1cccc(Nc2nc(N)nc(N)c2N=O)c1	2	91	0	-4	-2	2	/
COc1ccccc1NC(=O)Nc1nnc(Cc2ccccc2F)s1	-1	101	1	5	2	7	/
CCCCCc1ccc(S(=O)(=O)NCCc2ccncc2)cc1	0	100	0	10	63*	-3	83*
CCOC(=O)c1oc2ccc(Br)cc2c1NC(=O)CN1CCN(C)CC1	-1	/	0	-3	69*	-8	-6
Cc1cccc(N=Cc2[nH]c3ccc(Br)c(Cl)c3c2O)c1	5	291	0	8	97*	3	0	MPTP abs DR=7.9*;MPTP cs DR=<2.5*
Fc1ccc2[nH]c3c(N4CCc5ccccc5C4)ncnc3c2c1	-16	/	-1	-50	89*	11	83*
CC[C@H](C)Cc1cn([C@@H](CCCN=C(N)N)C(=O)NCCCCCCCCCCC(=O)N2CCNCC2)nn1	-3	106	0	1	86*	8	-15	MPTP abs DR=11*;MPTP cs DR=76*
Fc1ccc(NC(=S)NCCc2ccccc2)c(F)c1F	-2	101	0	4	77*	-3	92*
COc1cccc(/C=C2/Sc3ccc(C(=O)NCCN4CCCCCC4)cc3NC2=O)c1	-3	137	-2	-4	95*	19	-7
COC(=O)[C@]12C[C@H](CC(=O)NCC34CC5CC(CC(C5)C3)C4)C(=O)N(Cc3ccc(Cl)cc3Cl)C1=C[C@H](C1CCCC1)O[C@@H]2C	2	/	0	3	/	9	/
S=C(Nc1ccccc1)Nc1cccc(Br)c1	-4	105	0	-5	90*	1	102*
Cn1nc(C(C)(C)C)cc1C(=O)NCC1CCN(C(=O)C(=O)c2cc3ccccc3o2)CC1	0	/	0	0	/	2	/
O=C(NNc1ccc([N+](=O)[O-])cn1)Nc1ccc(N=Nc2ccccc2)cc1	-2	123	0	-3	91*	18	64*
COc1ccc(/C=N/NC(=O)c2ccn[nH]2)cc1Cn1nc(C)c([N+](=O)[O-])c1C	-2	104	0	0	-1	-1	/
CC(c1ccccc1)N1CCc2[nH]c(=S)[nH]c(=O)c2C1 (centres undefined)	-6	102	0	-15	0	1	/
CC(C)(C)c1cc(C(=O)Nc2ccc(F)cc2)n(Cc2ccc(F)cc2)n1	4	98	0	12	80*	-7	87*
Cc1cc(C(=O)OCC(=O)NCCc2ccccc2)c2ccccc2n1	-11	103	-1	-36	1	1	/
COC(=O)C[C@@H]1C[C@@H]2c3cc(NC(=O)NC4CCCCC4)ccc3O[C@@H]2[C@H](CO)O1	-5	107	-1	-8	0	-2	/
Cc1nc2ccc(S(=O)(=O)N(C)CC(=O)NCc3ccc4c(c3)OCO4)cc2s1	-8	110	0	-1	4	0	/
Cc1ccc2nc(Cl)c(/C=N/NC(=O)c3ccccc3O)cc2c1	-3	105	0	-9	65*	5	76*
COc1ccccc1C(=O)N1CCC2CCNC2C1 (centres undefined)	-5	/	0	-11	/	3	/
S=C(Nc1ccccc1)Nc1ccc(Br)cc1	-5	91	0	0	95*	1	88*
CCOC(=O)C1C(=O)CC(C)(O)C(C(=O)OCC)C1c1ccc(F)cc1 (centres undefined)	-6	109	0	-8	0	-8	/
CCC1CCCCN1C(=O)c1cc(COc2ccc3ncccc3c2)on1 (centres undefined)	-4	117	1	2	104*	-5	81*
